Assay outcomes from PubChem.
A selection: hits, their analogues and other compounds. The true share with any hit is near 6.3%.
MPTP block – inhibitors of mitochondrial permeability transition pore. isolated mouse mitochondria, Ca2+ swelling absorbance, 30 min. hit rate 1.4% among 360,000. inhibition, % at 10 µM;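 active = inhibition of 50% or more, scaled per plate between neutral and stimulator controls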
tim10-1 inh – growth inhibitors of tim10-1 mutant yeast; hit rate 2.2% among 330,000; S. cerevisiae tim10-1 ts strain growth, BacTiter-Glo, 24 h; inhibition, % at 20 µM; AID 463190;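 active = inhibition of at least 40%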;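 also: mutant grown at 25 °C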
TIM10 inh – inhibits growth of TIM10 yeast strain; hit rate 1.4% among 330,000; S. cerevisiae TIM10 strain growth, BacTiter-Glo luminescence, 24 h; inhibition, % at 10 µM;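 active = inhibition of 40% or more at the single tested concentration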;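 also: wild-type TIM10 isogenic control strain grown at permissive 25 °C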
Mdm2 MdmX PPI – disrupts the human Mdm2-MdmX interaction | O15151+Q00987 | SaOS-2 split-luciferase Mdm2/MdmX complementation, luminescence | inhibition, % at 8 µM | hit rate 3% among 330,000 | AID 485346;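 active = inhibition of at least 50% at 8 µM in the primary screen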
tim23-1 inh – growth inhibitors of tim23-1 mutant yeast. S. cerevisiae tim23-1 growth, BacTiter-Glo luminescence, 24 h. inhibition, % at 20 µM. hit rate 1.3% among 330,000. AID 463212;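 active = growth inhibition of the mutant yeast at or above 50%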;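 also: temperature-sensitive mutant grown at 25 °C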
Rh123 counter – membrane potential counter-screen of mitochondrial pore inhibitors | inhibition, % at 10 µM | hit rate 78% among 5,000 | shares compounds with MPTP block | isolated mitochondria, Rhodamine 123 fluorescence; in the data active = inhibition above about 22%
MPTP abs DR – dose response confirmation of mitochondrial permeability transition pore inhibitors; shares compounds with MPTP block; isolated mitochondria swelling, absorbance; IC50, µM; hit rate 58% among 780; in the data active = IC50 below about 20 µM
MPTP counter DR – counter-screen for mitochondrial permeability transition pore inhibitors, dose response; shares compounds with MPTP block; IC50, µM; hit rate 49% among 780; AID 651564; isolated mitochondria counterscreen, fluorescence read-out; in the data active = IC50 below about 80 µM
Each line names hits and unclear results; the compound was inactive in the other large screens (follow-up assays come after a bar, where shown).

CN1CCN(/N=C/c2ccc(-c3ccccc3)cc2)CC1	MPTP block 70 | Rh123 counter inactive
COc1ccc(-c2c(C)nc3c(-c4ccsc4)cnn3c2N)cc1	none
C(=N\N1CCN(Cc2ccccc2)CC1)/c1ccc(-c2ccccc2)cc1	none
CCCCN(C)c1c(C)nc2ccc(C(=O)NCc3ccc4c(c3)OCO4)cn12	none (no result: tim10-1 inh, TIM10 inh, Mdm2 MdmX PPI, tim23-1 inh)
O=C(NC(=S)Nc1ccc(CN2CCCCC2)cc1)c1cccc(OCc2ccccc2)c1	MPTP block 84.0 | Rh123 counter inactive | MPTP abs DR inactive | MPTP counter DR inactive
O=C(NCCCN1CCC(Cc2ccccc2)CC1)C1CCN(S(=O)(=O)N2CCOCC2)CC1	MPTP block 88 (no result: tim10-1 inh, TIM10 inh, Mdm2 MdmX PPI, tim23-1 inh) | Rh123 counter inactive | MPTP abs DR inactive | MPTP counter DR 61
CC1CCC(C(C)C)C(OCC(O)CN2CCN(Cc3ccccc3)CC2)C1 (configuration not stated)	MPTP block 86.3 | Rh123 counter inactive | MPTP abs DR inactive | MPTP counter DR 40.3
Cc1ccc2nc(N(CCN(C)C)C(=O)c3ccc4c(c3)OCCO4)sc2c1	none
CSc1nsc(/C=C/Nc2ccc(F)cc2)c1C#N	MPTP block 60 | Rh123 counter 31
CCn1c(N)cc(=O)[nH]c1=S	none (no result: tim10-1 inh, TIM10 inh, Mdm2 MdmX PPI, tim23-1 inh)
COCCCNC(=O)c1cccc(S(=O)(=O)N2CC3(C)CC2CC(C)(C)C3)c1 (configuration not stated)	none
CCC12CC1(C(=O)OC)C(=O)N1CCc3c([nH]c4ccccc34)C12 (configuration not stated)	none (no result: tim10-1 inh, TIM10 inh, Mdm2 MdmX PPI, tim23-1 inh)
O=C(Nc1ccc(Cl)cc1)Nc1nnc(SCc2ccc(Cl)cc2)s1	MPTP block 85.4 | Rh123 counter 24.4
CC(=O)c1ccc(Nc2cc(C)nc3c(C)cccc23)cc1	none
Cc1cc(NC(=O)Nc2cccc(C(F)(F)F)c2)no1	MPTP block 76 | Rh123 counter 71
CCc1nc2c(OCCc3cccc(OC)c3)cccn2c1N(C)C(=O)c1ccc(OC)cc1	none (no result: tim10-1 inh, TIM10 inh, Mdm2 MdmX PPI, tim23-1 inh)
COc1ccc(NC(=S)NC(C)Cc2cccs2)cc1 (configuration not stated)	none
CCSc1nnc(NC(=O)NC(C)(C(F)(F)F)C(F)(F)F)s1	MPTP block 92.2 | Rh123 counter 93.2
Cc1ccc(NC(=O)C2C(c3ccccc3)C2(Cl)Cl)c(C)c1 (configuration not stated)	MPTP block 53 | Rh123 counter 62
O=C(/C=C/c1ccc(Br)cc1)NC(=O)c1ccccc1O	MPTP block 102.5 | Rh123 counter 88.4
CC(C)CCn1c(=O)c2ccccc2n2c(CN3CCCC3)nnc12	none
COc1cc(CNc2ncnc3c2ncn3[C@H]2CN(Cc3cccc(C(F)(F)F)c3)C[C@@H](CO)O2)cc(OC)c1OC	none (no result: tim10-1 inh, TIM10 inh, Mdm2 MdmX PPI, tim23-1 inh)
CCC(CC)C(=O)Nc1ccc(Sc2ccc([N+](=O)[O-])cc2)cc1	MPTP block 95 | Rh123 counter 77
